Measured values reported in PubChem BioAssay.
For some assays here: Results with a measured potency or affinity are listed apart. The source made the active and inactive calls.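 The calls were made as follows, unless noted: active = primary screen hit whose calcium fluorescence ratio, in both repeats, exceeds the weak agonist control mean by 3 SD; inactive = the rest.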

Key:
[1] = tested on: TRPC4 beta (transient receptor potential cation channel C4), mouse; assay: activators of mouse TRPC4 channel, confirmation, cell-based, Fluo4 calcium, HEK293 TRPC4beta/mu-opioid, duplicates, 10 µM (AID 2426;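 active = fluorescence ratio normalized to control raised more than 50% in primary screen plus both repeat runs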); conditions: Fluo4 calcium fluorescence, at 10 µM; stronger effect = higher value
[2] = tested on: transient receptor potential cation channel C4 beta (TRPC4), mouse; assay: activators of mouse TRPC4 channel, confirmation, cell-based, second round, Fluo4, HEK293 TRPC4beta/mu-opioid, 1 µM (AID 2461;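 active = primary screen active and over 50% activation in each of two duplicate runs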); conditions: Fluo4 calcium fluorescence, at 1 µM; stronger effect = higher value
[3] = tested on: TRPC4 (transient receptor potential cation channel C4 beta), mouse; assay: positive allosteric modulators of mouse TRPC4, confirmation, cell-based, second round, Fluo-4, HEK293 TRPC4beta/mu-opioid, 1 µM (AID 2554;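 active = primary screen hit whose fluorescence ratio, in both repeats, exceeds the weak agonist control mean by 3 SD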); conditions: DAMGO EC20, Fluo-4 calcium flux, at 1 µM; stronger effect = higher value
[4] = tested on: TRPC4 beta (transient receptor potential cation channel C4), mouse; assay: positive allosteric modulators of mouse TRPC4, confirmation, cell-based, Fluo-4, HEK293 TRPC4beta/mu-opioid (AID 2555); conditions: DAMGO EC20, Fluo-4 calcium flux, at 10 µM; stronger effect = higher value
[5] = biological target: Short transient receptor potential channel 4 (Mus musculus) (UniProt Q9QUQ5); assay: inhibitors of mouse TRPC4 channel, confirmation, cell-based, Fluo4, HEK293 TRPC4beta/mu-opioid (AID 2636;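 active = calcium signal cut by more than 3 SD below the full-agonist control yet still positive, in both repeats and the earlier primary screen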); conditions: DAMGO, Fluo4 calcium flux, at 10 µM; stronger effect = higher value
[6] = biological target: Short transient receptor potential channel 4 (Mus musculus) (UniProt Q9QUQ5); assay: inhibitors of mouse TRPC4 channel, confirmation, cell-based, second round, Fluo4, HEK293 TRPC4beta/mu-opioid, 1 µM (AID 2637;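 active = calcium signal ratio cut to more than 3 SD under the fully stimulated control mean yet still positive, in both repeats and the primary screen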;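 as to inhibition: percent of integrated ratio relative to wells lacking test compound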); conditions: Fluo4 calcium flux, DAMGO, at 1 µM; stronger effect = higher value
[7] = biological target: Short transient receptor potential channel 4 (Mus musculus) (UniProt Q9QUQ5); assay: mouse TRPC4 channel activators, dose response, cell-based, HEK293 TRPC4/mu-opioid, Fluo-4 calcium (AID 434937;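 active = primary screen activator hit with a dose response curve and TRPC4 channel activation at any tested dose; inactive = no activation, no dose response, or not a primary hit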)
[8] = biological target: Short transient receptor potential channel 4 (Mus musculus) (UniProt Q9QUQ5); assay: TRPC4 positive allosteric modulators, dose response, cell-based, HEK293 TRPC4/mu-opioid, Fluo-4 calcium, EC20 DAMGO (AID 434941;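 active = earlier screen potentiator hit that boosts the TRPC4 ion channel at some dose, with a dose response; inactive = no potentiation, no dose response, or not a prior hit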;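 also: calcium entry triggered by an EC20 dose of DAMGO at the co-expressed mu-opioid receptor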)
[9] = biological target: Short transient receptor potential channel 6 (Mus musculus) (UniProt Q61143); assay: inhibition of mouse TRPC6 channel, confirmation, selectivity assay for TRPC4 inhibitor project, cell-based, HEK293, membrane potential dye, duplicate (AID 434948;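 active = active in primary screen and both duplicates, each dropping signal beyond three positive-control SD with fluorescence still positive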); conditions: HEK293 TRPC6, membrane potential dye fluorescence, at 10 µM, stimulated with maximal-effect acetylcholine; stronger effect = higher value
[10] = biological target: Short transient receptor potential channel 6 (Mus musculus) (UniProt Q61143); assay: activation of mouse TRPC6 channel, confirmation, selectivity assay for TRPC4 activator project, cell-based, HEK293, membrane potential dye, duplicate (AID 434950;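 active = membrane potential signal rise above negative control mean plus 3 SD in both duplicates, also active in the earlier TRPC4 screen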); conditions: HEK293 TRPC6, membrane potential fluorescence, at 10 µM; stronger effect = higher value
[11] = biological target: Short transient receptor potential channel 6 (Mus musculus) (UniProt Q61143); assay: TRPC6 potentiation by TRPC4 potentiator hits, confirmation, selectivity assay for TRPC4 potentiator project, HEK293 cells, membrane potential dye, duplicate (AID 434952;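 active = compound raising the membrane signal above positive-control mean plus 3 SD in both repeats, and a primary screen hit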); conditions: HEK293 TRPC6, membrane potential dye fluorescence, at 10 µM, maximal acetylcholine added after compound; stronger effect = higher value
[12] = biological target: Short transient receptor potential channel 4 (Mus musculus) (UniProt Q9QUQ5); assay: calcium flux activators in TRPC4/5HT1a cells, counter-screen for TRPC4 activator project, cell-based, second counter screen, HEK293 TRPC4/5HT1a, Fluo-4 (AID 434977;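 active = calcium signal rise above buffer-control mean plus 5 SD in both duplicates, and also a hit in the primary screen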); conditions: Fluo-4 calcium flux, at 10 µM; stronger effect = higher value
[13] = calcium flux inhibitors in TRPC4/5HT1a cells, confirmation, counter-screen for TRPC4 inhibitor project, cell-based, second counter screen, HEK293 TRPC4/5HT1a, Fluo-4 (AID 434978;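 active = primary screen active whose calcium signal fell more than 3 SD beyond the full-serotonin control mean in both duplicate plates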;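 as to outcome: serotonin given first at submaximal then at maximal dose after compound preincubation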); conditions: Fluo-4 calcium flux, at 10 µM, serotonin added to trigger calcium flux; stronger effect = higher value
[14] = tested on: TRPC4 (mouse), co-expressed with 5HT1a in HEK293; assay: calcium flux potentiators in TRPC4/5HT1a cells, confirmation, counter-screen for TRPC4 potentiator project, cell-based, second counter screen, HEK293 TRPC4/5HT1a, Fluo-4 (AID 434979;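 active = signal rise over 3 SD above mean of control wells given weak agonist, in both repeats and first screen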); conditions: Fluo-4 calcium flux, at 10 µM, serotonin added at its EC20 dose; stronger effect = higher value
[15] = calcium flux activation in mu-opioid HEK293 cells, confirmation, counter-screen for TRPC4 activator project, cell-based, HEK293 mu-opioid receptor line (AID 449723;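 active = hit in primary screen, with calcium signal over 5 SD above buffer well mean in both duplicates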;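 also: counter screen cells carry the mu-opioid receptor alone and lack TRPC4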); conditions: Fluo-4 calcium fluorescence, at 10 µM; stronger effect = higher value
[16] = calcium flux enhancement in mu-opioid HEK293 cells, confirmation, counter-screen for TRPC4 allosteric potentiator project, cell-based, HEK293 mu-opioid receptor line (AID 449724;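 active = calcium signal rise more than 3 SD above the low-dose agonist control mean, in both duplicate plates and the primary screen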); conditions: Fluo-4 calcium flux, at 10 µM, compound added before EC20 DAMGO stimulus; stronger effect = higher value

Sequence of Short transient receptor potential channel 6 (Mus musculus) (Q61143 whole entry, looked up): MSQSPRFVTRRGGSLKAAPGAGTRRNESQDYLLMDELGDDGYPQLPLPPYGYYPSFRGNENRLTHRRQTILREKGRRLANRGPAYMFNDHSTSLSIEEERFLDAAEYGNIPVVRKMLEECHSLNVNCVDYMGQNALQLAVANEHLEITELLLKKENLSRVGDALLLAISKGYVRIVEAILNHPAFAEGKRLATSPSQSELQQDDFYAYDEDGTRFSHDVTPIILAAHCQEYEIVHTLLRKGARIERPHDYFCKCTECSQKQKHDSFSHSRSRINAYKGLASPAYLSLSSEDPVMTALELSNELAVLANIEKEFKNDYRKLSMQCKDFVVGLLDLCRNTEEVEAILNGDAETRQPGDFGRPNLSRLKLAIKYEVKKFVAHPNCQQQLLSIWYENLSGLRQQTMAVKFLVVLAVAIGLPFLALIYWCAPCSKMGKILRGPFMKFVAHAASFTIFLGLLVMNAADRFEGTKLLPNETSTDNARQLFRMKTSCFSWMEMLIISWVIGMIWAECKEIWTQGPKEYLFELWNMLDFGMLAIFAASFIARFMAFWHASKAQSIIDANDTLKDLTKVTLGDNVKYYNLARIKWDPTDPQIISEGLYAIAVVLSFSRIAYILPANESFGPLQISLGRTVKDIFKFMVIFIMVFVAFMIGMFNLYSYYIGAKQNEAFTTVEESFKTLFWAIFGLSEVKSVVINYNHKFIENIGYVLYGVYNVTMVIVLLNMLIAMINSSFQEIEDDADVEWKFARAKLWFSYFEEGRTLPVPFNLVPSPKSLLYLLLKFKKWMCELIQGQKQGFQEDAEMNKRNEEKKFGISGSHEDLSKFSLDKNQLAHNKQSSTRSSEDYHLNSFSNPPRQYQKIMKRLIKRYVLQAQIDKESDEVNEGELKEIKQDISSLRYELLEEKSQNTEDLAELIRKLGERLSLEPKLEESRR
Sequence of Short transient receptor potential channel 4 (Mus musculus) (Q9QUQ5 whole entry, looked up): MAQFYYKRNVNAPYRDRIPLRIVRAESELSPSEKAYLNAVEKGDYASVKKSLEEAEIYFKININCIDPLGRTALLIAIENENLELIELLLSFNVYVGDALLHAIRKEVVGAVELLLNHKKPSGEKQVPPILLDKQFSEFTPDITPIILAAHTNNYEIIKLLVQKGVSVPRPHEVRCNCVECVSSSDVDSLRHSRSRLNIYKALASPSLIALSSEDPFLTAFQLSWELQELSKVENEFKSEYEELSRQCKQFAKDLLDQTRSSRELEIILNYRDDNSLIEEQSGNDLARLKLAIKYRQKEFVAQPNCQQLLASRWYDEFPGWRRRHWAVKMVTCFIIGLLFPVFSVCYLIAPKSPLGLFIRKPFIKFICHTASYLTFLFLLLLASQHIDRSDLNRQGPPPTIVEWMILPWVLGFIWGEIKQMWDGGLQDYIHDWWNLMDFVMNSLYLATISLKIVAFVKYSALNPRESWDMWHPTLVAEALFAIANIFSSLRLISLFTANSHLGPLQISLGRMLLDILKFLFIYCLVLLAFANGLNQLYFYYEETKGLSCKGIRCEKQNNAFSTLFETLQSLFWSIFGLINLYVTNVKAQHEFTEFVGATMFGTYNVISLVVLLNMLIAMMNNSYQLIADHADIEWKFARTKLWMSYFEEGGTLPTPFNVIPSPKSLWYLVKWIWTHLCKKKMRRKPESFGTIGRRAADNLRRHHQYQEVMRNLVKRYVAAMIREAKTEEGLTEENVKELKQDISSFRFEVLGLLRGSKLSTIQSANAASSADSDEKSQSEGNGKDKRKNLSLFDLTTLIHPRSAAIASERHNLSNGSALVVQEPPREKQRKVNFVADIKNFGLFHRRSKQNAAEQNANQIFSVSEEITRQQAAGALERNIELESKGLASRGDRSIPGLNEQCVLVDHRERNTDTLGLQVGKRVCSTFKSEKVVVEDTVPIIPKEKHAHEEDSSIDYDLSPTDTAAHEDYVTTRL

In the case of COCCCNc1cc(C)nc2ccccc12, the outcome [1] was “inactive”, the outcome [2] was “inactive” and the outcome [3] was “inactive”. For the same compound, the outcome [4] was “inactive”, the inhibition [5] was 94% (active) and the outcome [6] was “inactive”. For the same compound, the outcome [7] was “inactive”, the outcome [8] was “inactive” and the inhibition [9] was 50.5% (active). The outcome [10] was “inactive”, the outcome [11] was “inactive” and the outcome [12] was “inactive”. For the same compound, the outcome [13] was “inactive”, the outcome [14] was “inactive” and the outcome [15] was “inactive”. For the same compound, the outcome [16] was “inactive”.

For CN(C)C(CNC(=O)CCc1nc2ccccc2s1)c1ccccc1 (centres undefined), the outcome [1] was “inactive”, the outcome [2] was “inactive” and the outcome [3] was “inactive”. For the same compound, the outcome [4] was “inactive”, the inhibition [5] was 96% (active) and the inhibition [6] was 86% (active). For the same compound, the outcome [7] was “inactive”, the outcome [8] was “inactive” and the outcome [9] was “inactive”. For the same compound, the outcome [10] was “inactive”, the outcome [11] was “inactive” and the outcome [12] was “inactive”. The outcome [13] was “inactive”, the outcome [14] was “inactive” and the outcome [15] was “inactive”. The outcome [16] was “inactive”.

In the case of Cc1[nH]nc(-c2ccc(O)cc2O)c1-c1ccc(Cl)cc1, the outcome [1] was “inactive”, the outcome [2] was “inactive” and the outcome [3] was “inactive”. For the same compound, the outcome [4] was “inactive”, the inhibition [5] was 86% (active) and the outcome [6] was “inactive”. The outcome [7] was “inactive”, the outcome [8] was “inactive” and the outcome [9] was “inactive”. For the same compound, the outcome [10] was “inactive”, the outcome [11] was “inactive” and the outcome [12] was “inactive”. For the same compound, the inhibition [13] was 23.5% (active), the outcome [14] was “inactive” and the outcome [15] was “inactive”. The outcome [16] was “inactive”.

For O=C(NCCN1CCOCC1)c1cc2sccc2n1Cc1ccc(F)cc1, the outcome [1] was “inactive”, the outcome [2] was “inactive” and the outcome [3] was “inactive”. The outcome [4] was “inactive”, the inhibition [5] was 74% (active) and the inhibition [6] was 49% (active). For the same compound, the outcome [7] was “inactive”, the outcome [8] was “inactive” and the outcome [9] was “inactive”. For the same compound, the outcome [10] was “inactive”, the outcome [11] was “inactive” and the outcome [12] was “inactive”. The inhibition [13] was 33.8% (active), the outcome [14] was “inactive” and the outcome [15] was “inactive”. The outcome [16] was “inactive”.

For Cn1cc(-c2nc3ccccc3[nH]2)c2ccccc21, the outcome [1] was “inactive”, the outcome [2] was “inactive” and the outcome [3] was “inactive”. The outcome [4] was “inactive”, the inhibition [5] was 99% (active) and the inhibition [6] was 49% (active). For the same compound, the outcome [7] was “inactive”, the outcome [8] was “inactive” and the inhibition [9] was 5.5% (active). The outcome [10] was “inactive”, the outcome [11] was “inactive” and the outcome [12] was “inactive”. For the same compound, the inhibition [13] was 41.1% (active), the outcome [14] was “inactive” and the outcome [15] was “inactive”. For the same compound, the outcome [16] was “inactive”.

With O=C(c1ccco1)N1CCN(C/C=C/c2ccccc2)CC1 the outcome [1] was “inactive”, the outcome [2] was “inactive” and the outcome [3] was “inactive”. The outcome [4] was “inactive”, the inhibition [5] was 87% (active) and the inhibition [6] was 64% (active). For the same compound, the outcome [7] was “inactive”, the outcome [8] was “inactive” and the outcome [9] was “inactive”. For the same compound, the outcome [10] was “inactive”, the outcome [11] was “inactive” and the outcome [12] was “inactive”. For the same compound, the outcome [13] was “inactive”, the outcome [14] was “inactive” and the outcome [15] was “inactive”. For the same compound, the outcome [16] was “inactive”.

For Cc1cccc(N(C(=O)c2snc(C(N)=O)c2N)C(C(=O)NCC2CCCO2)c2ccc3ncccc3c2)c1 (centres undefined), the outcome [1] was “inactive”, the outcome [2] was “inactive” and the outcome [3] was “inactive”. The outcome [4] was “inactive”, the inhibition [5] was 85% (active) and the outcome [6] was “inactive”. The outcome [7] was “inactive”, the outcome [8] was “inactive” and the outcome [9] was “inactive”. For the same compound, the outcome [10] was “inactive”, the outcome [11] was “inactive” and the outcome [12] was “inactive”. For the same compound, the outcome [13] was “inactive”, the outcome [14] was “inactive” and the outcome [15] was “inactive”. For the same compound, the outcome [16] was “inactive”.

In the case of Cc1ccc(N(C(=O)c2snc(C(N)=O)c2N)C(C(=O)NCC2CCCO2)c2ccc(C)o2)c(C)c1 (centres undefined), the outcome [1] was “inactive”, the outcome [2] was “inactive” and the outcome [3] was “inactive”. For the same compound, the outcome [4] was “inactive”, the inhibition [5] was 75% (active) and the outcome [6] was “inactive”. For the same compound, the outcome [7] was “inactive”, the outcome [8] was “inactive” and the outcome [9] was “inactive”. The outcome [10] was “inactive”, the outcome [11] was “inactive” and the outcome [12] was “inactive”. For the same compound, the inhibition [13] was 34% (active), the outcome [14] was “inactive” and the outcome [15] was “inactive”. For the same compound, the outcome [16] was “inactive”.

In the case of O=C(Nc1ccc(F)cc1)N1CCN2C(=O)c3ccccc3C12c1ccccc1 (centres undefined), the outcome [1] was “inactive”, the outcome [2] was “inactive” and the outcome [3] was “inactive”. The outcome [4] was “inactive”, the inhibition [5] was 68% (active) and the outcome [6] was “inactive”. The outcome [7] was “inactive”, the outcome [8] was “inactive” and the outcome [9] was “inactive”. For the same compound, the outcome [10] was “inactive”, the outcome [11] was “inactive” and the outcome [12] was “inactive”. The outcome [13] was “inactive”, the outcome [14] was “inactive” and the outcome [15] was “inactive”. The outcome [16] was “inactive”.

In the case of Cc1cc(N2CCC(C)CC2)nc2cccc(O)c12, the outcome [1] was “inactive”, the outcome [2] was “inactive” and the outcome [3] was “inactive”. The outcome [4] was “inactive”, the inhibition [5] was 95% (active) and the inhibition [6] was 83% (active). The outcome [7] was “inactive”, the outcome [8] was “inactive” and the inhibition [9] was 59% (active). The outcome [10] was “inactive”, the outcome [11] was “inactive” and the outcome [12] was “inactive”. The outcome [13] was “inactive”, the outcome [14] was “inactive” and the outcome [15] was “inactive”. The outcome [16] was “inactive”.

In the case of COC(=O)c1ccc(CSc2nc3ccccc3c(=O)n2CC(C)C)o1, the outcome [1] was “inactive”, the outcome [2] was “inactive” and the outcome [3] was “inactive”. The outcome [4] was “inactive”, the inhibition [5] was 82% (active) and the inhibition [6] was 41% (active). For the same compound, the outcome [7] was “inactive”, the outcome [8] was “inactive” and the outcome [9] was “inactive”. The outcome [10] was “inactive”, the outcome [11] was “inactive” and the outcome [12] was “inactive”. The inhibition [13] was 39.8% (active), the outcome [14] was “inactive” and the outcome [15] was “inactive”. For the same compound, the outcome [16] was “inactive”.

In the case of N=c1c2c(n(Cc3ccccc3)c3c1CCC3)CCC2, the outcome [1] was “inactive”, the outcome [2] was “inactive” and the outcome [3] was “inactive”. The outcome [4] was “inactive”, the inhibition [5] was 65% (active) and the outcome [6] was “inactive”. For the same compound, the outcome [7] was “inactive”, the outcome [8] was “inactive” and the inhibition [9] was 53.5% (active). For the same compound, the outcome [10] was “inactive”, the outcome [11] was “inactive” and the outcome [12] was “inactive”. The inhibition [13] was 37.3% (active), the outcome [14] was “inactive” and the outcome [15] was “inactive”. The outcome [16] was “inactive”.

For COc1ccc(C(CNC(=O)c2oc3ccc(F)cc3c2C)N2CCCCC2)cc1 (centres undefined), the outcome [1] was “inactive”, the outcome [2] was “inactive” and the outcome [3] was “inactive”. For the same compound, the outcome [4] was “inactive”, the inhibition [5] was 98% (active) and the outcome [6] was “inactive”. The outcome [7] was “inactive”, the outcome [8] was “inactive” and the outcome [9] was “inactive”. For the same compound, the outcome [10] was “inactive”, the outcome [11] was “inactive” and the outcome [12] was “inactive”. For the same compound, the outcome [13] was “inactive”, the outcome [14] was “inactive” and the outcome [15] was “inactive”. The outcome [16] was “inactive”.

For CC1CCc2c(sc3ncnc(SCC(=O)Nc4ccc(C(=O)O)cc4)c23)C1 (centres undefined), the outcome [1] was “inactive”, the outcome [2] was “inactive” and the outcome [3] was “inactive”. The outcome [4] was “inactive”, the inhibition [5] was 88% (active) and the inhibition [6] was 45% (active). The outcome [7] was “inactive”, the outcome [8] was “inactive” and the outcome [9] was “inactive”. The outcome [10] was “inactive”, the outcome [11] was “inactive” and the outcome [12] was “inactive”. For the same compound, the outcome [13] was “inactive”, the outcome [14] was “inactive” and the outcome [15] was “inactive”. The outcome [16] was “inactive”.
